We go through 23 compounds from PubChem BioAssay.

Active and inactive are the calls of the source. How the calls were made is not given here.

Sequence of Pantothenate synthetase (Mycobacterium tuberculosis (strain ATCC 25618 / H37Rv)) (P9WIL5 whole entry, looked up): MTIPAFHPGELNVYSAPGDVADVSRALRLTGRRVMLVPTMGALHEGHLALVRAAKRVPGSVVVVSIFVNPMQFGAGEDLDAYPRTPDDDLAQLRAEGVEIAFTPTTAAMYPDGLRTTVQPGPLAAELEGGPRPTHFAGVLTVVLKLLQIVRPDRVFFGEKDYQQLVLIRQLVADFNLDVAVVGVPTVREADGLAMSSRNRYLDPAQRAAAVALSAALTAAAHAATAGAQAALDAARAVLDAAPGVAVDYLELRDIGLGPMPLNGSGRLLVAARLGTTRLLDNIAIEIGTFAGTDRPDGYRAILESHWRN

The assay has as its target Pantothenate synthetase (Mycobacterium tuberculosis (strain ATCC 25618 / H37Rv)) (UniProt P9WIL5). Kind of assay: Recombinant Mtb pantothenate synthetase (PanC) inhibitors, coupled enzyme, confirmatory (AID 375).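 Further: 0% = full reaction with vehicle and 100% = no enzyme background.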 Conditions: coupled enzyme assay; at 10 µM, stronger effect = higher value.
In the case of `Clc1ccc(OCc2nc(-c3ccccn3)no2)c(Br)c1`, the inhibition was 0% (inactive).
The figure for `Cn1ccnc1C(O)c1ccco1` (stereo not drawn) is 3% (inactive); for `O=S(=O)(c1ccc(S(=O)(=O)N2CCN3CCCC3C2)cc1)N1CCCC1` (stereo not drawn) it is 0% (inactive); for `C=CCOc1ccc(C2/C(=C(\O)c3c(C)[nH]c(C(=O)OC)c3C)C(=O)C(=O)N2CCN(C)C)cc1` (stereo not drawn) it is 0% (inactive).
Regarding `Cc1nn(C)cc1/C=N/O`, the inhibition was 0% (inactive).
With `O=C(NCCC1=CCCCC1)C1CCN(S(=O)(=O)c2cccc3nsnc23)CC1` the figure was 10% (inactive); with `COc1cc(OC)c(C2N(C)c3ccccc3N2C)cc1OC`, 0% (inactive); with `C=CCOc1ccc(/C=N/n2cncn2)cc1OC`, 0% (inactive).
On to `COc1ccccc1NC1=NC(c2ccc(Cl)cc2)N=C(N)N1` (stereo not drawn), for which the inhibition was 0% (inactive).
In the case of `CC1CN(CC(O)COc2ccc(C(C)C)cc2)CC(C)O1` (stereo not drawn), the inhibition was 0% (inactive).
The figure for `COc1ccc(S(=O)(=O)Cc2ccc(C(=O)NCCc3ccc(S(N)(=O)=O)cc3)o2)cc1` is 0% (inactive).
The figure for `Cc1ccccc1NS(=O)(=O)c1ccc(NC(=O)c2ccco2)cc1` is 0% (inactive); for `O=S(=O)(NCc1ccccn1)c1ccc2c(c1)OCCO2` it is 0% (inactive).
The figure for `CCCn1c(NCc2ccc3c(c2)OCO3)nc2ccccc21` is 0% (inactive); for `O=C(Cc1ccc(Br)cc1)N1CCCCCC1` it is 1% (inactive).
Consider `COc1cc2c(cc1OC)CN(C(=O)CSc1nnc3scc(-c4ccccc4)n13)CC2`, for which the inhibition is 0% (inactive).
With `CCN(CC)S(=O)(=O)c1cccc(-c2nnc(SCCOc3ccccc3C)o2)c1` the figure was 1% (inactive); with `Cc1ccc(NC(=O)c2ccco2)cc1NC(=O)CSc1nnc(-c2cccs2)n1C`, 3% (inactive); with `COc1ccccc1C(=O)N1CCCC(c2nc(-c3cc(OC)c(OC)c(OC)c3)no2)C1` (stereo not drawn), 0% (inactive).
For the compound `COc1ccc2nc(CC(C)(C)CC(=O)O)c[n+]([O-])c2c1`, the inhibition is 10% (inactive).
Turning to `Cc1ccc(CNC(=O)C2CCN(S(=O)(=O)c3c(C)noc3C)CC2)cc1`, the inhibition is 3% (inactive).
The figure for `O=S(=O)(Nc1nc2ccccc2nc1NCc1ccco1)c1cccs1` is 2% (inactive); for `COc1ccc(-c2nc3c(c(SCC(=O)N4CCOCC4)n2)COC(C)(C)C3)cc1` it is 0% (inactive).
